G9a inh = blocks human histone lysine methyltransferase G9a; G9a H3K9 monomethylation, AlphaScreen, 2 h; actives 8.8% (n = 350,000); Q96KQ7; Potency, µM (top dose mostly 102 µM), actives largely listed as inhibitors; note: nearly all actives have a fitted effect of over 75% in size
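AlphaScreen read-out: biotin-H3K9 peptide (500 nM) methylation by 20 nM enzyme with 20 uM SAM, 2 h at room temperature after 15 min compound preincubation; anti-monomethyl H3K9 antibody plus donor/acceptor beads, 10 min dark.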
HP1b binding inh = HP1-beta chromodomain-methylated histone interaction inhibition. P83916. AlphaScreen HP1-beta / biotin-H3K9me3 peptide binding. Potency, µM (highest dose often 114 µM), hits mostly inhibitors. actives 0.56% (n = 390,000). AID 540317; note: nearly all actives have a fitted effect of over 70% in size
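HP1-beta protein (50 nM final) preincubated 30 min at room temperature with biotinylated H3(1-18)K9me3 peptide (50 nM) in PBS pH 7.4, 0.01% Tween-20, then compound added for 30 min. AlphaScreen streptavidin donor/nickel chelate acceptor beads (10 ug/mL final), 30 min dark, luminescence read.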
JMJD2A Tudor inh = inhibitors of human JMJD2A Tudor domain; O75164; AlphaScreen JMJD2A-Tudor / H3K4me3 peptide binding; Potency, µM (top dose mostly 114 µM), actives largely listed as inhibitors; actives 4.4% (n = 390,000); AID 504339; note: nearly all actives have a fitted effect of over 50% in size
BAZ2B inh = BAZ2B (human) inhibition; Q9UIF8; AlphaScreen BAZ2B-H3K14Ac peptide displacement; Potency, µM (series often up to 114 µM), most hits filed as inhibitors; actives 4.4% (n = 360,000); note: nearly all actives have a fitted effect of over 60% in size
Target sequence (Q9UIF8 whole entry, looked up): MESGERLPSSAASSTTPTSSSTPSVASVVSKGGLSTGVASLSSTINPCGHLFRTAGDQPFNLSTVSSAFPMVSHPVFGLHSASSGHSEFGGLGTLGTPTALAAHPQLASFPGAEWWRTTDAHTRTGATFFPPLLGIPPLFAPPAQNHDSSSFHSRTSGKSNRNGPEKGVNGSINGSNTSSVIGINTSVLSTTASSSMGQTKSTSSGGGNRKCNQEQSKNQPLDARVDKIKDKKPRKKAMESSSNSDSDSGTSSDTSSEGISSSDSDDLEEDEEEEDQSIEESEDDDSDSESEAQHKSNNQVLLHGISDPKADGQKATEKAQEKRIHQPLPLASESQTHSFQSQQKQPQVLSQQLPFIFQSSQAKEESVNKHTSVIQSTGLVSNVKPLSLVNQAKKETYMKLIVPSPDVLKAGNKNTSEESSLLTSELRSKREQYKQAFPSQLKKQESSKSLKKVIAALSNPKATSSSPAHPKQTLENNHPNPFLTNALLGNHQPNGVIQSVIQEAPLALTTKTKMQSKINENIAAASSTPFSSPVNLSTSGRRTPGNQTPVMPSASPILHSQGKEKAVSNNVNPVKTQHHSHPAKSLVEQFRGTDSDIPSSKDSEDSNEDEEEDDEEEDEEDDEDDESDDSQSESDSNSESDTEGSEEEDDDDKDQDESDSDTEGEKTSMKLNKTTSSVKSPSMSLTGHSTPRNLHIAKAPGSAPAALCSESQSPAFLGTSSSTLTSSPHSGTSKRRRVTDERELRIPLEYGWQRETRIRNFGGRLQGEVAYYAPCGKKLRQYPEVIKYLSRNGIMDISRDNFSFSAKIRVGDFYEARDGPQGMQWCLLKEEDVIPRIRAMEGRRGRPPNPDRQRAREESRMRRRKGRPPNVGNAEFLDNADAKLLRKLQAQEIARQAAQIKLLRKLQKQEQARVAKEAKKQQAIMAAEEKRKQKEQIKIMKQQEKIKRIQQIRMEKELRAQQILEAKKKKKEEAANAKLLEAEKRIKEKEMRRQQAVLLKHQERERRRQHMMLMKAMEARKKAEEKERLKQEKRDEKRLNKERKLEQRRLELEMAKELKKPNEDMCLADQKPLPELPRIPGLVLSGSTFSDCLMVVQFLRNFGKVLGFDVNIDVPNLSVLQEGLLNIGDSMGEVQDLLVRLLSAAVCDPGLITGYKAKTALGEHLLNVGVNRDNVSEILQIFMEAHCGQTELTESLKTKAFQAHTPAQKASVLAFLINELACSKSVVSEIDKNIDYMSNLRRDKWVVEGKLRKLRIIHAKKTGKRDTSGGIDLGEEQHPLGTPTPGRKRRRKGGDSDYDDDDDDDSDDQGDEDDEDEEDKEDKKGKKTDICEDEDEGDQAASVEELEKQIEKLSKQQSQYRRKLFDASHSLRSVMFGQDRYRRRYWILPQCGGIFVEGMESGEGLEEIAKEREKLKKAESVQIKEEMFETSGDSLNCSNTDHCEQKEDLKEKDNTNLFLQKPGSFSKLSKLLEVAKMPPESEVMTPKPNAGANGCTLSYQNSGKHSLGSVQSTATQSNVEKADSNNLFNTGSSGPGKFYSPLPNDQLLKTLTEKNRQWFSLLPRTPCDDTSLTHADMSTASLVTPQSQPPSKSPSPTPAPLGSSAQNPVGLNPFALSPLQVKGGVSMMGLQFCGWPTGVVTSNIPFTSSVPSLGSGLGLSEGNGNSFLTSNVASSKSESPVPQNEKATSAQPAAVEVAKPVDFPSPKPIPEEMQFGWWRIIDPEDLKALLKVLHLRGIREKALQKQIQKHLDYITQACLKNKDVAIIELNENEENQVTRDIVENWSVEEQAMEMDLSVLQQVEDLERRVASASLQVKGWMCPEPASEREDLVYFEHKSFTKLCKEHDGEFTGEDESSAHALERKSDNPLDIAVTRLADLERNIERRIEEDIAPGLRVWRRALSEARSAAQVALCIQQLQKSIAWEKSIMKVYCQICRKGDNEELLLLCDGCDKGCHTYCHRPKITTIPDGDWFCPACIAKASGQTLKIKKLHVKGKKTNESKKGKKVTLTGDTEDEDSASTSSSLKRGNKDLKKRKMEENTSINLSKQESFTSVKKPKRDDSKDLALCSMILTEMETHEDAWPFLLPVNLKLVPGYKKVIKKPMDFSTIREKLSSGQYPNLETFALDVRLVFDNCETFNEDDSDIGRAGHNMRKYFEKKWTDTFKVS
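AlphaScreen luminescence quantifies BAZ2B engagement of H3K14Ac peptide; the protein and biotinylated peptide are both at 50 nM final, buffer PBS pH 7.4 with 0.01% Tween-20, all steps at room temperature.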
L3MBTL1 block = inhibitors of human L3MBTL1; AID 485360; actives 0.66% (n = 230,000); Potency, µM (titrated, usually from 57.1 µM), actives largely listed as inhibitors; AlphaScreen L3MBTL1–H3K9me1 peptide binding; note: nearly all actives have a fitted effect of over 60% in size
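L3MBTL1 (50 nM) pre-complexed 30 min with biotinylated H3(1-15)K9me1 peptide (75 nM), then compounds added for 30 min at room temperature; AlphaScreen streptavidin donor/nickel chelate acceptor beads (10 ug/mL final) read after 30 min dark incubation.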
A number is an active result; . = inactive; ? = inconclusive; / = no result shown; [ ] = another dose, or the depositor's remark. This is a sample that favours compounds with a hit; in the whole collection about 11% have one here. Calls come from the whole dose curve; as a rule, active = well fitted inhibition curve with a large enough effect; inconclusive = small, poorly fitted or top-dose-only effect; inactive = no such curve, though single readings can be large or run the other way.

SMILES	G9a inh	HP1b binding inh	JMJD2A Tudor inh	BAZ2B inh	L3MBTL1 block
COc1ccc(NC(=O)Nc2ccccc2OCc2cc(=O)n3ccccc3n2)c(OC)c1	.	.	.	.	/
O=C(NC1C2CCCC1CN(C1CC1)C2)c1ccc(Cl)cc1 (centres undefined)	.	.	.	.	.
CN1CCN(C(=S)c2ccc(-c3cccc([N+](=O)[O-])c3)o2)CC1	40µM	.	50µM	?	.
Clc1ccc(SCCn2cncn2)cc1	?	?	45µM	?	/
Cc1cc(NC(=O)Cn2nc(-c3ccccc3F)ccc2=O)ccc1-n1cnnn1	56.2µM	.	.	.	.
Cc1ccnc(NC(=O)/C=C/c2ccccc2[N+](=O)[O-])c1	?	/	/	56.2µM	.
COc1ccc(C(=O)/C=C/c2ccc(N3CCCCC3)c([N+](=O)[O-])c2)c(OC)c1	8.9µM	16µM	10µM	8.9µM	?
S=c1[nH]nc(-c2cccc(Cl)c2)n1/N=C/c1ccc(-c2ccccc2Br)o1	?	.	.	.	.
CC1=NNC(=O)C1CCC(=O)N/N=C/C(Br)=C/c1ccccc1 (centres undefined)	50µM	.	.	.	.
COc1ccc(CCNCc2ccccc2N2CCCC2)cc1	?	.	20µM	56.2µM	/
O=C(CSc1nnc(CNC(=O)c2cccs2)o1)Nc1cccc(Cl)c1	.	.	.	.	/
O=C(O)[C@@H]1[C@H]2C[C@H]3c4[nH]c5ccccc5c4CCN3C[C@@H]2CC[C@@H]1O	?	.	56.2µM	?	.
COc1ccc(CN2CCCCCC2)cc1	/	.	1µM	.	.
C[n+]1nc(Nc2ccccc2)sc1-c1ccc(C(=O)O)cc1	.[12.7 µM]	/	/	.	/
[O-][n+]1c2ccccc2[n+]([O-])c2cc(O)ccc21	1.4µM	45µM	79µM	40µM	/
O=C(c1ccc(-c2cccc(Cl)c2)o1)N1CCN(c2ccc([N+](=O)[O-])cc2)CC1	.	.	40µM	.	.
CN(NC(=O)/C=C/C(=O)O)c1ncc(C(F)(F)F)cc1Cl	6.3µM	.	.	?	.
COc1cccc(C2C(C#N)=C(N)Oc3cc(C)n(Cc4ccco4)c(=O)c32)c1 (centres undefined)	50µM	.	.	.	.
COc1ccccc1CCNC(=O)c1ccc(-c2nc(CSc3ccc(C)cc3)c(C)o2)cc1	.	.	.	.	/
O=C(CSc1nc(-c2ccc(F)cc2)nc2c1Cc1ccccc1O2)Nc1cccc(C(=O)O)c1	7.9µM	?	10µM	7.9µM	?
O=[N+]([O-])c1c(NCCO)cc(N2CCCCCC2)c2nonc12	.	.	.	.	.
O=C(O)COc1nn(Cc2ccccc2)c2ccccc12	.[12.7 µM]	/	/	/	/
Cc1ccc(C(=O)c2c(N)c(C(=O)Nc3ccccc3Cl)c3ccccn23)cc1	.	.	.	.	/
COCCCNC(=O)c1ccc2c(c1)NC(=O)C(C(C)C)N2 (centres undefined)	.	.	.	.	/
Cc1ccc(NC(=S)NCCc2ccccc2)c(C)c1	.	?	.	.	?
SMILES	G9a inh	HP1b binding inh	JMJD2A Tudor inh	BAZ2B inh	L3MBTL1 block
CN1CCN(CCOc2cccc(Cl)c2)CC1	?	.	?	?	.
CCOc1cc(C(=O)NCCc2csc(-c3ccc(C)cc3)n2)cc(OCC)c1OCC	.	.	.	.	/
CCc1ccccc1NC(=O)Cn1nnc2sc3c(c2c1=O)CCC(C(C)(C)C)C3 (centres undefined)	.	.	.	.	/
CC(Sc1nc2sc3c(c2c(=O)n1-c1ccccc1)CCCC3)C(=O)O (centres undefined)	/	.	.	.	.
O=C(CCCC1=NS(=O)(=O)c2ccccc2N1)Nc1ccccc1	.	.	.	.	/
COc1ccc(OC)c(NC(=O)N2CCC3(CC2)Oc2ccccc2C(=O)N3Cc2ccccc2F)c1	?	.	?	.	/
COc1ccc(N=c2ssnc2Cl)cc1	1.3µM	?	.[11.4 µM]	45µM	.
Cc1cc(C(N)=O)c2ccccc2n1	.	.	.	/	.
COc1ccc(N=Nc2ccc3ccccc3c2)c(O)c1	10µM	3.2µM	10µM	5.6µM	?
CCCCCCC(=O)Cc1cc(OC)c(OC)cc1C=C(C(=O)OCC)C(=O)OCC	40µM	/	/	.	.
